Laboratory results taken from PubChem BioAssay AID1159580 (chemical genetic matrix, 2015).
Out of some 5,500 compounds screened, about 2,000 (36%) were called active. Another 18% or so got no clear call; they are omitted. Rule as the data show it: active = normalized growth mostly below about 0.91 (no sharp cut-off); inconclusive = no clear call, values can overlap the other calls; inactive = mostly above about 0.92. The list shows a part of the results.

Assay: chemical genetic growth profiling, strain panel (AID 1159580);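 also: tested at 20 µM; growth read once vehicle control cultures reached saturation at 30 °C; 1 = growth at the plate median or of vehicle wells; lower values mean less growth of the strain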
Conditions: S. cerevisiae deletion strains, growth OD

Measured: normalized growth

CC1=NN=C(c2ccc(N)cc2)c2cc3c(cc2C1)OCO3
inactive: locus YAL013W, strain DEP1, stronger effect = lower value 0.989 | locus YAL040C, strain CLN3, stronger effect = lower value 0.968 | locus YCL061C, strain MRC1 (second series), stronger effect = lower value 0.991 | locus YDR363W, strain ESC2, stronger effect = lower value 0.986 | locus YER002W, strain NOP16, stronger effect = lower value 0.967 | locus YMR263W, strain SAP30, stronger effect = lower value 0.996 | locus YMR307W, strain GAS1, stronger effect = lower value 1 | locus YNL128W, strain TEP1, stronger effect = lower value 0.983 | locus YNL153C, strain GIM3, stronger effect = lower value 0.957 | locus YNL175C, strain NOP13, stronger effect = lower value 0.968 | locus YNL197C, strain WHI3, stronger effect = lower value 0.964 | locus YNL224C, strain SQS1, stronger effect = lower value 0.989 | locus YOR083W, strain WHI5 (second series), stronger effect = lower value 0.936 | locus YPL055C, strain LGE1, stronger effect = lower value 0.984

Cc1nnc2n1N=C(c1ccc(CC(C)C)cc1)C(C)S2 (stereo not given)
inactive: locus YAR019C, strain CDC15, stronger effect = lower value 0.971 | locus YBL105C, strain PKC1, stronger effect = lower value 0.975 | locus YBR135W, strain CKS1, stronger effect = lower value 0.964 | locus YBR136W, strain MEC1, stronger effect = lower value 0.975 | locus YBR160W, strain CDC28, stronger effect = lower value 0.978 | locus YDL017W, strain CDC7, stronger effect = lower value 0.982 | locus YDL028C, strain MPS1, stronger effect = lower value 0.972 | locus YDL101C, strain DUN1, stronger effect = lower value 0.965 | locus YDL108W, strain KIN28, stronger effect = lower value 0.97 | locus YDL132W, strain cdc53, stronger effect = lower value 0.972 | locus YDL214C, strain PRR2, stronger effect = lower value 0.98 | locus YDR052C, strain DBF4, stronger effect = lower value 0.977 | locus YDR054C, strain cdc34, stronger effect = lower value 0.973 | locus YDR226W, strain ADK1, stronger effect = lower value 0.966 | locus YDR477W, strain SNF1, stronger effect = lower value 0.975 | locus YER123W, strain YCK3, stronger effect = lower value 0.941 | locus YER133W, strain GLC7, stronger effect = lower value 0.972 | locus YFL009W, strain cdc4, stronger effect = lower value 0.971 | locus YFL029C, strain CAK1, stronger effect = lower value 0.971 | locus YFR003C, strain YPI1, stronger effect = lower value 0.978 | locus YFR019W, strain FAB1, stronger effect = lower value 0.986 | locus YFR028C, strain CDC14, stronger effect = lower value 0.969 | locus YGR040W, strain KSS1, stronger effect = lower value 0.979 | locus YGR052W, strain FMP48, stronger effect = lower value 1.05 | locus YGR092W, strain DBF2, stronger effect = lower value 0.971 | locus YHR030C, strain SLT2, stronger effect = lower value 1.08 | locus YHR079C, strain IRE1, stronger effect = lower value 1.05 | locus YHR082C, strain KSP1, stronger effect = lower value 1.05 | locus YHR205W, strain SCH9, stronger effect = lower value 0.977 | locus YIL147C, strain SLN1, stronger effect = lower value 0.964 | locus YJL095W, strain BCK1, stronger effect = lower value 1.06 | locus YJL128C, strain PBS2, stronger effect = lower value 0.931 | locus YJL157C, strain FAR1, stronger effect = lower value 0.983 | locus YJR016C, strain ILV3, stronger effect = lower value 0.98 | locus YJR066W, strain TOR1 (second series), stronger effect = lower value 0.971 | locus YJR066W, strain TOR1, stronger effect = lower value 1.07 | locus YKL048C, strain ELM1, stronger effect = lower value 0.979 | locus YKL067W, strain YNK1, stronger effect = lower value 0.98 | locus YKL101W, strain HSL1, stronger effect = lower value 0.985 | locus YKL193C, strain SDS22, stronger effect = lower value 0.972 | locus YKL203C, strain TOR2, stronger effect = lower value 1.04 | locus YLR113W, strain HOG1, stronger effect = lower value 0.973 | locus YLR133W, strain CKI1, stronger effect = lower value 0.985 | locus YLR403W, strain SFP1, stronger effect = lower value 0.965 | locus YML070W, strain DAK1, stronger effect = lower value 0.968 | locus YMR001C, strain CDC5, stronger effect = lower value 0.974 | locus YMR205C, strain PFK2 (second series), stronger effect = lower value 0.986 | locus YMR277W, strain FCP1, stronger effect = lower value 0.975 | locus YNL006W, strain LST8, stronger effect = lower value 0.986 | locus YNL020C, strain ARK1, stronger effect = lower value 0.997 | locus YNL161W, strain CBK1, stronger effect = lower value 0.977 | locus YNL183C, strain NPR1, stronger effect = lower value 1.05 | locus YNL207W, strain RIO2, stronger effect = lower value 0.98 | locus YNL222W, strain SSU72, stronger effect = lower value 0.97 | locus YNL307C, strain MCK1 (second series), stronger effect = lower value 0.97 | locus YOL078W, strain AVO1, stronger effect = lower value 0.977 | locus YOL136C, strain PFK27, stronger effect = lower value 0.975 | locus YOR061W, strain CKA2, stronger effect = lower value 0.972 | locus YOR119C, strain RIO1, stronger effect = lower value 0.982 | locus YOR231W, strain MKK1, stronger effect = lower value 1.04 | locus YOR329C, strain SCD5, stronger effect = lower value 0.98 | locus YPL031C, strain PHO85, stronger effect = lower value 0.983 | locus YPL153C, strain RAD53, stronger effect = lower value 0.956 | locus YPL204W, strain HRR25, stronger effect = lower value 0.96 | locus YPL209C, strain IPL1, stronger effect = lower value 0.98 | locus YPL256C, strain CLN2, stronger effect = lower value 1.02 | locus YPR025C, strain CCL1, stronger effect = lower value 0.969 | locus YPR106W, strain ISR1, stronger effect = lower value 0.979 | locus YPR111W, strain DBF20, stronger effect = lower value 0.967 | strain NNK1, stronger effect = lower value 0.978 | strain TSCII, stronger effect = lower value 0.972
